Assay results as given in PubChem BioAssay AID2289 (National Center for Advancing Translational Sciences (NCATS), 2010).
Screen size: about 340,000 compounds; about 3,300 (0.97%) were called active. Inconclusive results (about 9%) are left out. The call rests on the fitted dose curve; in most records, active means well fitted inhibition curve with a large enough effect; inconclusive means small, poorly fitted or top-dose-only effect, or effect the other way; inactive means flat fitted curve, though single readings scatter. Some of the results follow.
Potency means the concentration at half of the fitted maximal effect.

Assay: qHTS Assay for Modulators of miRNAs and/or Inhibitors of miR-21; further: nearly all actives have a fitted effect of over 55% in size
Details: HeLa miR-21-FLuc reporter, luciferase luminescence, 48 h; actives lower the signal
Outline: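 Luminescence from a firefly luciferase reporter carrying a miR-21 binding site downstream, stably expressed under a CMV promoter in HeLa cells that make miR-21 endogenously, reports miRNA modulation after 48 h compound exposure up to approximately 40uM final.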
For `O=C(c1cc(-c2ccccc2O)on1)N1CCCCCC1`, the Potency was 2.07 µM (active). In the case of `O=C(c1cc(-c2ccccc2O)on1)N1CCOCC1`, the Potency is reported as 13.1 µM (active). For `O=C(c1cc(-c2ccccc2O)on1)N1CCCCC1`, the Potency was 0.826 µM (active). For `Cc1ccc2c(c1)NC(=O)CC(c1ccccc1)=N2`, the Potency was 13.1 µM (active). For `CSc1ccc(/C=C/C(=O)c2c(O)cc(C)oc2=O)cc1`, the Potency was 13.1 µM (active). For `Cc1ccc(NC(=O)CCCNC(=O)c2ccc(Cl)cc2)c(O)c1`, the Potency was 16.5 µM (active). In the case of `[O-]/[N+](=C\C=C\c1ccccc1)c1ccccc1`, the Potency is reported as 1.85 µM (active). With `CC(=O)Nc1ccc(C(=O)/C=C/c2ccc[nH]2)cc1` the Potency was 13.1 µM (active). In the case of `COc1ccc(N2Cc3ccc(OC)c(OC)c3C2=O)cc1`, the Potency is reported as 2.07 µM (active). In the case of `Cc1ccc(OCC(=O)Nc2ccccc2F)cc1C`, the Potency is reported as 4.14 µM (active). For `Cc1cccc(OCC(=O)Nc2ccccc2F)c1`, the Potency was 6.56 µM (active). With `Cc1ccc(NC(=O)CSc2nnc(-c3cccs3)o2)cc1S(=O)(=O)N(C)C` the Potency was 8.26 µM (active). With `O=C(CSc1nnc(-c2ccccc2Cl)o1)Nc1ccc2c(c1)OCCO2` the Potency was 6.56 µM (active). In the case of `Cc1nc(NC(=O)CSc2nnc(-c3ccc4c(c3)OCO4)o2)c(Cl)cc1Cl`, the Potency is reported as 16.5 µM (active). With `O=C(CSCc1ccccc1Cl)Nc1ccc2c(c1)OCCO2` the Potency was 2.07 µM (active). For `Cc1ccc(/C=C/C(=O)NCc2cccs2)c(C)c1`, the Potency was 5.85 µM (active). For `COc1ccc(N(/N=C2\Sc3ccccc3C2=O)C(C)=O)cc1`, the Potency was 0.261 µM (active). In the case of `O=C(COC(=O)c1ccc[nH]c1=O)NCCc1ccc(Cl)cc1Cl`, the Potency is reported as 1.65 µM (active). In the case of `COc1ccc(/C=C/c2nc(-c3ccccc3O)n[nH]2)cc1`, the Potency is reported as 2.33 µM (active). For `COc1ccc(/C=C/c2nc(-c3ccccc3O)n[nH]2)cc1OC`, the Potency was 4.65 µM (active). For `COc1cc(C(F)(F)F)ccc1C(=O)NCCc1ccco1`, the Potency was 7.36 µM (active). With `CCc1nc2ccc(C(=O)NCCc3ccco3)cc2nc1CC` the Potency was 14.7 µM (active). In the case of `CC1CCN(C(=O)CSCc2ccc(Cl)cc2)CC1`, the Potency is reported as 11.7 µM (active). With `O=C(CCSc1ccccc1)N1CCN(c2ccccc2F)CC1` the Potency was 7.36 µM (active). With `O=C(CSCc1ccccc1)N1CCN(c2ccccc2)CC1` the Potency was 6.56 µM (active). For `O=C(CCSc1ccccc1)N1CCN(c2ccccc2)CC1`, the Potency was 6.56 µM (active). With `Cc1ccc(SCCC(=O)N2CCC(C)CC2)cc1` the Potency was 7.36 µM (active). In the case of `CN(C)c1ccc(/C=C2\CCCc3c2nc2ccccc2c3C(=O)O)cc1`, the Potency is reported as 4.65 µM (active). With `O=C(O)c1c2c(nc3ccccc13)/C(=C/c1ccc(OC(F)F)cc1)CCC2` the Potency was 14.7 µM (active). For `Cc1cc2nc(-c3ccc(NC(=O)C(C)C)cc3)oc2cc1C`, the Potency was 0.369 µM (active). In the case of `Cc1ccc2oc(-c3ccc(C)c(NC(=O)c4ccc(-c5ccccc5[N+](=O)[O-])o4)c3)nc2c1`, the Potency is reported as 8.26 µM (active). In the case of `Cc1ccc2oc(-c3ccc(Cl)c(NC(=O)c4cc5ccccc5o4)c3)nc2c1`, the Potency is reported as 5.85 µM (active). For `Cc1ccc2oc(-c3ccc(NC(=O)c4cccc(F)c4)c(C)c3)nc2c1`, the Potency was 7.36 µM (active). With `Cc1cc2nc(-c3ccc(NC(=O)c4cc5ccccc5o4)cc3)oc2cc1C` the Potency was 8.26 µM (active). With `C/C(=N\NC(=O)c1ccoc1C)c1cccc2ccccc12` the Potency was 7.36 µM (active). With `C/C(=N\NC(=O)c1ccoc1C)c1ccccc1` the Potency was 1.85 µM (active). In the case of `Cc1ccc(NC(=O)c2ccoc2C)cc1C`, the Potency is reported as 4.14 µM (active). For `CCc1ccc(C(=O)N/N=C/c2cccc3ccccc23)nc1`, the Potency was 8.26 µM (active). In the case of `Cc1occc1C(=O)N/N=C/c1cnn(C)c1C`, the Potency is reported as 13.1 µM (active). With `Cc1occc1C(=O)NNC(=S)Nc1ccccc1C(F)(F)F` the Potency was 8.26 µM (active). In the case of `C/C(CC(=O)NC(C)(C)C)=N\NC(=O)c1ccco1`, the Potency is reported as 6.56 µM (active). With `C/C(=N\NC(=O)c1ccco1)c1ccc(-c2ccccc2)cc1` the Potency was 2.93 µM (active). In the case of `Cc1occc1C(=O)NNC(=O)c1ccccc1C(=O)O`, the Potency is reported as 1.17 µM (active). With `Cc1occc1C(=O)N/N=C/c1cccc2ccccc12` the Potency was 2.07 µM (active). For `C/C(=N/NC(=O)c1ccoc1C)c1ccc(N2CCOCC2)cc1`, the Potency was 0.927 µM (active). In the case of `O=[N+]([O-])c1ccccc1-c1cc(-c2ccccc2O)n[nH]1`, the Potency is reported as 2.07 µM (active). For `c1nc(NCCN2CCOCC2)c2c3c(sc2n1)CCCCC3`, the Potency was 16.5 µM (active). In the case of `Cc1ccc(O)c(NC(=O)c2cc(-c3cccs3)on2)c1`, the Potency is reported as 4.65 µM (active). With `O=C(Nc1cc(Cl)ccc1O)c1cc(-c2ccco2)on1` the Potency was 16.5 µM (active). With `Cc1ccc(O)c(NC(=O)c2cc(-c3ccccc3)on2)c1` the Potency was 2.61 µM (active). With `Cc1ccc(O)c(NC(=O)c2cc(-c3ccco3)on2)c1` the Potency was 13.1 µM (active). For `Cc1cc(NCc2ccccn2)ccc1Br`, the Potency was 9.27 µM (active). For `COc1ccc(-c2nc(C#N)c(NCCCn3ccnc3)o2)cc1OC`, the Potency was 16.5 µM (active). With `COc1ccc(-c2nc(C#N)c(NCCc3ccccc3)o2)cc1` the Potency was 9.27 µM (active). With `CC(C)(C)c1ccc(-c2nc(C#N)c(NCc3ccncc3)o2)cc1` the Potency was 4.14 µM (active). In the case of `COc1ccc(-c2nc(C#N)c(NCc3ccc(C)cc3)o2)cc1OC`, the Potency is reported as 7.36 µM (active). For `COc1ccc(-c2nc(C#N)c(NCCc3ccccc3)o2)cc1OC`, the Potency was 2.93 µM (active). For `CCC(=O)Nc1cccc(OCc2cc(=O)n3cc(C)ccc3n2)c1`, the Potency was 6.56 µM (active). For `Cc1csc2ncc(C(=O)Nc3ccc4c(c3)OCCO4)c(=O)n12`, the Potency was 0.208 µM (active). For `O=C(Nc1ccc2c(c1)OCCO2)c1cnc2n(c1=O)CCS2`, the Potency was 1.47 µM (active). In the case of `COc1cccc(-c2noc(-c3ccoc3C)n2)c1`, the Potency is reported as 6.56 µM (active). With `COc1ccc(-c2noc(-c3ccoc3C)n2)cc1` the Potency was 2.07 µM (active). For `Cc1ccc(/C=N/Nc2ncnc3nc[nH]c23)cc1`, the Potency was 0.826 µM (active). With `CCc1ccc(/C=N/Nc2ncnc3nc[nH]c23)cc1` the Potency was 0.656 µM (active). With `Cc1ccc(/C=N/Nc2nnc(Cl)c3ccccc23)cc1` the Potency was 0.414 µM (active). With `Cc1ccc(NC(=O)Nc2ncnc3nc[nH]c23)cc1` the Potency was 2.93 µM (active). In the case of `Cc1cccc(/C=N/NC(=O)c2ccc(Br)cc2)c1`, the Potency is reported as 18.5 µM (active). In the case of `O=C(NNC(=S)Nc1ccccc1)c1cccs1`, the Potency is reported as 2.07 µM (active). In the case of `COc1ccc(NC(=S)NNC(=O)c2cccs2)cc1`, the Potency is reported as 7.36 µM (active). In the case of `CCN(CC)c1ccc(NC(=S)NC(=O)c2cccs2)cc1`, the Potency is reported as 2.33 µM (active). For `CCc1ccccc1Nc1ncnc2c1cnn2-c1ccc(Cl)cc1`, the Potency was 6.56 µM (active). For `Cc1ccc(-n2ncc3c(Nc4cccc(C)c4C)ncnc32)cc1`, the Potency was 2.07 µM (active). In the case of `CCOc1ccccc1Nc1ncnc2c1cnn2-c1ccc(C)cc1`, the Potency is reported as 5.21 µM (active). In the case of `COc1nc(-c2ccccc2)ccc1-c1noc(C)n1`, the Potency is reported as 7.36 µM (active). With `COc1nc(C)ccc1-c1noc(-c2cccs2)n1` the Potency was 1.85 µM (active). For `CCOc1ccccc1-c1nc(-c2ccc(C)nc2OC)no1`, the Potency was 3.69 µM (active). For `COc1ccccc1-c1nc(-c2ccc(C)nc2OC)no1`, the Potency was 3.29 µM (active). For `CCOc1ccc(-c2nc(-c3ccccc3C)no2)cc1`, the Potency was 0.826 µM (active). With `NC(=O)c1ccccc1NC(=O)/C=C/c1c(Cl)cccc1Cl` the Potency was 2.93 µM (active). In the case of `O=C(/C=C/c1c(F)cccc1Cl)Nc1nc2ccccc2[nH]1`, the Potency is reported as 5.21 µM (active). In the case of `O=C(/C=C/c1c(F)cccc1Cl)Nc1ncccn1`, the Potency is reported as 3.29 µM (active). For `S=C(Nc1ccc2[nH]ccc2c1)NC1CCCCC1`, the Potency was 4.14 µM (active). With `Cc1cccn2cc(-c3c[nH]c4ccccc34)nc12` the Potency was 13.1 µM (active). In the case of `O=C(c1cc(COc2ccc(F)cc2Cl)on1)N1CCSCC1`, the Potency is reported as 6.56 µM (active). For `O=C(c1cc(COc2ccc(F)cc2F)on1)N1CCSCC1`, the Potency was 5.85 µM (active). In the case of `O=C(c1cc(COc2ccc(F)cc2F)on1)N1CCOCC1`, the Potency is reported as 14.7 µM (active). For `O=C(c1cc(COc2ccc(F)cc2Cl)on1)N1CCCCCC1`, the Potency was 4.14 µM (active). In the case of `O=C(c1cc(COc2c(F)cccc2F)on1)N1CCCCCC1`, the Potency is reported as 7.36 µM (active). In the case of `O=c1c(Cl)c(N2CCN(c3ccc(F)cc3)CC2)cnn1-c1nc2ccccc2s1`, the Potency is reported as 3.29 µM (active). For `Cc1ccc(C)c(N2CCN(c3cnn(-c4nc5ccccc5s4)c(=O)c3Cl)CC2)c1`, the Potency was 0.927 µM (active). With `O=C(/C=C/c1ccccc1)NC1CC2CCC1C2` (centres undefined) the Potency was 7.36 µM (active). For `Cc1cc(-c2ccc(N3CCOCC3)cc2)nc2ccccc12`, the Potency was 3.29 µM (active). In the case of `NC(=O)CC1C(=O)N(c2ccccc2)C(=S)N1NC(=O)c1ccc(Br)cc1` (centres undefined), the Potency is reported as 7.36 µM (active). For `COc1cccc(C(=O)NN2C(=S)N(c3ccccc3)C(=O)C2CC(N)=O)c1` (centres undefined), the Potency was 6.56 µM (active). In the case of `COc1ccc(-c2nnc(-c3ccccc3)o2)cc1OC`, the Potency is reported as 3.69 µM (active). In the case of `COc1ccc(-c2nnc(-c3ccc(Br)o3)o2)cc1OC`, the Potency is reported as 14.7 µM (active). In the case of `COc1ccccc1-c1nnc(-c2ccc(N3CCOCC3)cc2)o1`, the Potency is reported as 7.36 µM (active). For `CCOc1ccc(-c2nnc(-c3cccs3)o2)cc1OCC`, the Potency was 6.56 µM (active). In the case of `COc1ccc(CCN(C)C(=O)CCc2nnc(-c3ccccc3)o2)cc1OC`, the Potency is reported as 4.65 µM (active). For `c1csc(-c2nc(-c3ccc(-c4ccon4)s3)no2)c1`, the Potency was 0.329 µM (active). For `COc1ccc(-c2noc(-c3cccs3)n2)cc1OC`, the Potency was 0.826 µM (active). With `CN(C)c1ccc(-c2nnc(-c3cccs3)o2)cc1` the Potency was 0.117 µM (active). For `COc1ccc(-c2nnc(-c3cccs3)o2)cc1OC`, the Potency was 2 µM (active). In the case of `CCOc1ccc(-c2nnc(-c3ccco3)o2)cc1OCC`, the Potency is reported as 16.5 µM (active).
